# Active and inactive are the calls of the source. Rule for the calls: active = hit-call score of the fitted dose curve at least 0.9, where 1 is the maximum; inactive = score below 0.9.
# Target: Glycogen synthase kinase-3 beta (Homo sapiens) (UniProt P49841)
# Test: ERF_FR_ENZ_hGSK3b: Eurofins (ERF) Enzymatic Radiometric [Km ATP] KinaseProfiler LeadHunter Assay for human GSK3beta (GSK3B) CMGC Kinase
# Protocol: ERF_FR_ENZ_hGSK3b is a biochemical, single-readout assay that uses extracted gene-proteins in a cell-free assay. Measurements were taken 1.5 hour after chemical dosing in a 96-well plate. See GSK3beta Human CMGC Kinase Enzymatic LANCE Assay [Km ATP], Cerep.ERF_FR_ENZ_hGSK3b is an assay component calculated from the ERF_FR_ENZ_hGSK3b assay. It is designed to measure enzyme activity using a type of enzyme reporter as detected by fluorescence intensity with LANCE technology.Data from the assay component ERF_FR_ENZ_hGSK3b was analyzed at the assay endpoint, ERF_FR_ENZ_hGSK3b, in the positive analysis fitting direction relative to DMSO as the negative control and baseline of activity. Using a type of enzyme reporter, loss-of-signal activity can be used to understand changes in enzymatic activity as they relate to gene GSK3B. To generalize the intended target to other relatable targets, this assay endpoint is annotated to the kinase intended target family, where the subfamily is serine/threonine kinase.
# GSK3b (h) is incubated with 8 mM MOPS pH 7.0, 0.2 mM EDTA, 20 uM […](p) EDEEE (phospho GS2 peptide), 10 mM MgAcetate and [gamma-33P]-ATP (specific activity and concentration as required). The reaction is initiated by the addition of the Mg/ATP mix. After incubation for 40 minutes at room temperature, the reaction is stopped by the addition of phosphoric acid to a concentration of 0.5%. […]
# Glycogen synthase kinase-3 beta (Homo sapiens), sequence (P49841 whole entry, looked up): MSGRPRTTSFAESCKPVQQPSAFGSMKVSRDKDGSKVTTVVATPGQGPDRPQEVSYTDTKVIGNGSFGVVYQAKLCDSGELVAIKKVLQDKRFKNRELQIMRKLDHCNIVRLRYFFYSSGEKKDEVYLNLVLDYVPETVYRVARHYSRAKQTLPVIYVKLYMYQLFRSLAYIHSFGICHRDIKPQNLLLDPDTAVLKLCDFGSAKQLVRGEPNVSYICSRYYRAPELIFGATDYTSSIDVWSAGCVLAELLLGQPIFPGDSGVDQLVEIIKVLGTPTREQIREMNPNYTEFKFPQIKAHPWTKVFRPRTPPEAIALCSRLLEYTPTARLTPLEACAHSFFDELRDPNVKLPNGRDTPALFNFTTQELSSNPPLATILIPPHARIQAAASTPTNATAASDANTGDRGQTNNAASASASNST
row,Compound,AC50
1,O=C(/C=C/c1ccc(O)cc1)CC(=O)/C=C/c1ccc(O)cc1,2140 nM (active)

# Reference: PubChem BioAssay AID2284092 (EPA ToxCast)
